Bioassay records: PubChem, National Center for Advancing Translational Sciences (NCATS)
Sampled rows, rich in hits. Any-hit rate of the full collection: about 2.7%.
S2 tox = Viability Counterscreen for Primary qHTS for Inhibitors of ATXN expression; S2 cells (HEK-293 line with an ATXN2-luciferase reporter) viability, CellTiter-Fluor protease fluorescence, 24 h; Potency, µM (highest dose often 56.7 µM), usual class: cytotoxic; 400,000 compounds, 0.49% hits; also: nearly all actives have a fitted effect of over 40% in size
12-LOX inh = Primary qHTS assay for inhibitors of human arachidonate 12S-lipoxygenase (ALOX12): Round 2; Polyunsaturated fatty acid lipoxygenase ALOX12 (Homo sapiens), P18054; purified 12hLO, xylenol orange hydroperoxide absorbance; Potency, µM (top dose mostly 108 µM), usual class: inhibitors; 580,000 compounds, 1.1% hits
Target sequence (P18054 whole entry, looked up): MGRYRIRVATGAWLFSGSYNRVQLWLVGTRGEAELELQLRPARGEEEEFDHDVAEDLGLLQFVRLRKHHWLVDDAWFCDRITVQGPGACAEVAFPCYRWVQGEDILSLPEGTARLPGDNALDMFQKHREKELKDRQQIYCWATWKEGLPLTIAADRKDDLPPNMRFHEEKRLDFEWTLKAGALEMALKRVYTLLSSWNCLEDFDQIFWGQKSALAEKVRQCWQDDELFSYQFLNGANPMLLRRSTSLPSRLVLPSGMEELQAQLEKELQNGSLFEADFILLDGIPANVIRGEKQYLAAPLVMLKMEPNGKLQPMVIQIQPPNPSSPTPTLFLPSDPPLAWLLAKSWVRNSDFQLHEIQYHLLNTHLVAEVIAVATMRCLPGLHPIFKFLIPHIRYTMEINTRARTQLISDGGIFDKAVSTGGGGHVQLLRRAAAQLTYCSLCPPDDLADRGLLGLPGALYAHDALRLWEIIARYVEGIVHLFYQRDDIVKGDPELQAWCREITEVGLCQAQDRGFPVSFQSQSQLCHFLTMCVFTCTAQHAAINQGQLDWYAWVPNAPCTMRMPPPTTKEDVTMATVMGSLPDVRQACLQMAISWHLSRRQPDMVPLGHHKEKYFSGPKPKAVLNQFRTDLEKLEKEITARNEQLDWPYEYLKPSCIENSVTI
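Purified human 12hLO at 150 nM in 25 mM Hepes, 0.01% Triton X-100, pH 7.0, preincubated 15 min at room temperature with compound. Reaction started with 40 uM arachidonic acid, 30 min at room temperature. Hydroperoxide measured by Fe-xylenol orange, 573/405 nm absorbance ratio.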
HepG2 tox = qHTS for Inhibitors of TGF-b: Cytotox Counterscreen | Potency, µM (doses to about 46.1 µM), hits mostly cytotoxic | 410,000 compounds, 0.76% hits | HepG2 CAGA-GFP viability, ATP luminescence, 18 h
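CellTiter-Glo luminescence gave cytotoxicity after 18 hours at 37 degrees C. The cells were HepG2 CAGA-GFP in 1% FBS DMEM, stimulated with 500 pg/mL TGF-beta after compound addition. %Activity was normalised to no-cell wells (complete cell-killing) and DMSO (no toxicity), and curves were fitted and classified.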
TGFb inhibitor = qHTS for Inhibitors of TGF-b | HepG2 CAGA-GFP TGF-b/SMAD3 reporter, GFP fluorescence, 18 h; TGF-beta stimulated, 500 pg/mL final | Potency, µM (series often up to 46.1 µM), most hits filed as inhibitors | 410,000 compounds, 1.2% hits | AID 588855, 2011; also: nearly all actives have a fitted effect of over 65% in size
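TGF-beta reporter screen: HEPG2 CAGA-GFP, 1% FBS, 500 pg/mL TGF-beta final, 18 h; per-cell GFP summed per well; curves fitted and categorized by class.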
ATXN2 expr inh = Primary qHTS for Inhibitors of ATXN expression. HEK-293 ATXN2-luciferase reporter, luminescence, 24 h. Potency, µM (highest dose often 57 µM), usual class: inhibitors. 360,000 compounds, 0.72% hits; also: nearly all actives have a fitted effect of over 55% in size
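ATXN2-luciferase reporter cells (luciferase flanked by upstream and downstream ATXN2 gene portions) were treated 24 h at 37 °C with compounds at up to 57 uM. SteadyGlo luminescence gave expression; GF-AFC fluorescence gave viability.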
Of the large screens only hits and unclear results are named; the others gave an inactive call. Calls follow the shape of the dose curve; as a rule, active = well fitted curve in the direction sought with a large enough effect; inconclusive = small, poorly fitted or top-dose-only effect, or another doubt; inactive = no such curve, though single readings can be large; an effect the other way counts as inactive or inconclusive.

Cc1cc(NS(=O)(=O)c2ccc(NC(=S)NC(=O)c3ccc(Br)cc3)cc2)no1	12-LOX inh 10µM
CCCCOc1ccc(Cc2n[nH]c(=S)n2N)cc1	12-LOX inh 8.9µM
O=C(Nc1c(NC2CCCC2)c2ccccc2oc1=O)C1CC1	none (no result: S2 tox, HepG2 tox, TGFb inhibitor, ATXN2 expr inh)
CCN1c2cc(C(=O)Nc3ccc(C)cc3Cl)ccc2C(=O)N2CCCCCC21 (stereo not given)	none (no result: S2 tox, HepG2 tox, TGFb inhibitor, ATXN2 expr inh)
CC1=C(C)CC(C(=O)N2CCCc3cc(C)ccc32)C(C(=O)O)C1 (stereo not given)	none (no result: S2 tox, HepG2 tox, TGFb inhibitor, ATXN2 expr inh)
Cc1ccc(CC(=O)N2CCC(c3nc4c(nnn4Cc4ccccc4)c(=O)[nH]3)CC2)cc1	TGFb inhibitor inconclusive
O=Cc1cc(Cl)c(O)c(Cl)c1	none (no result: S2 tox, HepG2 tox, TGFb inhibitor, ATXN2 expr inh)
CC(C)C[C@@H](C(=O)N[C@H](C(=O)OC1CCCC1)c1ccccc1)[C@H](O)C(=O)NO	ATXN2 expr inh 22µM (no result: S2 tox, HepG2 tox, TGFb inhibitor)
CCOC(=O)c1ccc(N=c2sc(C(=O)OC)cc(=O)n2-c2ccc(C(=O)OCC)cc2)cc1	S2 tox inconclusive, TGFb inhibitor inconclusive, ATXN2 expr inh inconclusive
O=Cc1cc(Br)cc(Cl)c1O	12-LOX inh 45µM (no result: S2 tox, HepG2 tox, TGFb inhibitor, ATXN2 expr inh)
Cc1c(O)ccc(/C=N/Nc2nc(-c3cccnc3)nc3ccccc23)c1O	S2 tox inconclusive, HepG2 tox 6.31µM, TGFb inhibitor inconclusive (no result: ATXN2 expr inh)
Cc1ccc(NC(=O)C23CC4CC(CC(C4)C2)C3)cc1Cl	none (no result: S2 tox, HepG2 tox, TGFb inhibitor, ATXN2 expr inh)
CCOc1ccccc1C1CC(=O)NC(C)=C1C(=O)OC1CCCCCC1 (stereo not given)	HepG2 tox 15.8µM, TGFb inhibitor inconclusive
C/C(=N\NC(=S)NCc1ccccc1)c1ccccc1	12-LOX inh 40µM, TGFb inhibitor inconclusive
O=C1NC(=NC2CCCCC2)C2(CCN(Cc3ccccc3)C2)N1c1cc(F)cc(F)c1 (stereo not given)	none (no result: S2 tox, HepG2 tox, TGFb inhibitor, ATXN2 expr inh)
CC(=O)c1ccc(NS(=O)(=O)c2ccc(CC(C)C)cc2)cc1	TGFb inhibitor 15.8µM
CCOc1ccccc1NS(=O)(=O)c1ccc2c(c1)oc(=O)n2C	none (no result: S2 tox, ATXN2 expr inh)
COC/C=C/C1=CC2=CC(=O)C(C)(OC(=O)C3CCCC3)C(=O)C2=CO1 (stereo not given)	12-LOX inh 22.4µM, TGFb inhibitor inconclusive
CC1CCCC(C)N1CCCNC(=O)c1ccc2c(c1)NC(=O)c1ccccc1S2 (stereo not given)	none
Cc1ccc(/C=C2\SC(=S)N(CCCC(=O)Nc3cccnc3)C2=O)cc1	S2 tox inconclusive, ATXN2 expr inh 3.5µM (no result: 12-LOX inh)
c1ccc(-c2noc(CSc3nnnn3C3CC3)n2)cc1	none (no result: S2 tox, HepG2 tox, TGFb inhibitor, ATXN2 expr inh)
CC1(Cc2ccccc2Cl)C(=O)Nc2ccc(OC(F)(F)F)cc21 (stereo not given)	S2 tox inconclusive, 12-LOX inh inconclusive, TGFb inhibitor 11.2µM, ATXN2 expr inh inconclusive
CCS(=O)(=O)c1ncc(Cl)c(C(=O)N2CCN(c3cccc(Cl)c3)CC2)n1	HepG2 tox 3.2µM, TGFb inhibitor 1µM (no result: S2 tox, ATXN2 expr inh)
COc1cccc(/C=N/Nc2nc(C)cc(=O)[nH]2)c1OC	12-LOX inh inconclusive
Cc1cc(=O)oc2c(C)c(OCC(=O)Nc3nc4ccccc4[nH]3)ccc12	none (no result: S2 tox, HepG2 tox, TGFb inhibitor, ATXN2 expr inh)
Cc1nn(Cc2ccc(Cl)cc2)c(C)c1NC(=O)CSc1nc2c(c(C(F)(F)F)n1)CCc1ccccc1-2	S2 tox inconclusive, HepG2 tox 0.631µM, ATXN2 expr inh inconclusive
Cc1cc(C(=O)NC2CCCCC2)c2ccccc2n1	none (no result: S2 tox, HepG2 tox, TGFb inhibitor, ATXN2 expr inh)
Cc1ccc(S(=O)(=O)c2c(C)c(C)n(Cc3ccco3)c2N)cc1	12-LOX inh 44.7µM (no result: S2 tox, HepG2 tox, TGFb inhibitor, ATXN2 expr inh)
Cc1cccc(C(C)C)c1NC(=O)CCc1ncc(-c2ccccc2)o1	none (no result: S2 tox, HepG2 tox, TGFb inhibitor, ATXN2 expr inh)
COc1ccc(CNC(=O)c2c(N)n(CCCN3CCOCC3)c3nc4ccccc4nc23)cc1	12-LOX inh inconclusive, TGFb inhibitor 11.2µM, ATXN2 expr inh inconclusive
NC(=O)c1ccc(COC(=O)c2ccccc2-c2ccccc2)cc1	none (no result: S2 tox, HepG2 tox, TGFb inhibitor, ATXN2 expr inh)
